Source: PubChem BioAssay AID1159580 (chemical genetic matrix, 2015)
Several values for one entry are separate records, joined by “and”; a condition that tells them apart may be missing. Equal entries are not always repeated. Among all 5,500 compounds or so, about 2,000 (36%) were called active. About 18% were inconclusive and are not listed. Cut-off read from the data, not from the text of the source: active = normalized growth mostly below about 0.91 (no sharp cut-off); inconclusive = no clear call, values can overlap the other calls; inactive = mostly above about 0.92. The list shows a part of the results.

Experiment: chemical genetic growth profiling, strain panel (AID 1159580);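 note: tested at 20 µM; growth read once vehicle control cultures reached saturation at 30 °C; 1 = growth at the plate median or of vehicle wells; lower values mean less growth of the strain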
Details: S. cerevisiae deletion strains, growth OD

Measured: normalized growth

C=C(C)C1Cc2c(ccc3c(=O)c4c(oc23)COc2cc(OC)c(OC)cc2-4)O1 (stereo unspecified)
inactive: locus YAL021C, strain ccr4, stronger effect = lower value 1.01 | locus YAL026C, strain drs2, stronger effect = lower value 0.999 | locus YAL030W, strain snc1, stronger effect = lower value 0.987 | locus YBL061C, strain skt5, stronger effect = lower value 0.999 | locus YBR009C, strain hhf1, stronger effect = lower value 1 | locus YBR021W, strain FUR4, stronger effect = lower value 1.05 | locus YBR023C, strain chs3, stronger effect = lower value 0.998 | locus YBR171W, strain sec66, stronger effect = lower value 0.99 | locus YBR229C, strain ROT2, stronger effect = lower value 1 | locus YBR231C, strain swc5, stronger effect = lower value 1.01 | locus YBR279W, strain paf1, stronger effect = lower value 1 | locus YCL011C, strain gbp2, stronger effect = lower value 0.989 | locus YCL016C, strain dcc1, stronger effect = lower value 0.995 | locus YCL029C, strain bik1, stronger effect = lower value 1 | locus YCL061C, strain MRC1, stronger effect = lower value 0.996 | locus YCL069W, strain vba3, stronger effect = lower value 0.999 | locus YCR088W, strain abp1, stronger effect = lower value 0.996 | locus YDL005C, strain med2, stronger effect = lower value 0.997 | locus YDL035C, strain GPR1, stronger effect = lower value 1.04 | locus YDL040C, strain nat1, stronger effect = lower value 0.991 | locus YDL074C, strain BRE1, stronger effect = lower value 1.04 | locus YDL101C, strain DUN1, stronger effect = lower value 0.994 | locus YDL134C, strain PPH21, stronger effect = lower value 1.01 | locus YDL185W, strain tfp1, stronger effect = lower value 0.956 | locus YDL192W, strain arf1, stronger effect = lower value 1.03 | locus YDR001C, strain nth1, stronger effect = lower value 1 | locus YDR069C, strain doa4, stronger effect = lower value 1 | locus YDR101C, strain arx1, stronger effect = lower value 1.04 | locus YDR137W, strain rgp1, stronger effect = lower value 0.926 | locus YDR150W, strain NUM1, stronger effect = lower value 0.989 | locus YDR159W, strain sac3, stronger effect = lower value 1.01 | locus YDR162C, strain NBP2, stronger effect = lower value 1.04 | locus YDR195W, strain ref2 0.998 | locus YDR297W, strain sur2, stronger effect = lower value 0.995 | locus YDR318W, strain mcm21, stronger effect = lower value 1.01 | locus YDR334W, strain swr1, stronger effect = lower value 0.982 | locus YDR335W, strain msn5, stronger effect = lower value 1 | locus YDR388W, stronger effect = lower value 0.997 | locus YDR392W, strain spt3, stronger effect = lower value 0.982 | locus YDR502C, strain sam2, stronger effect = lower value 1.01 | locus YEL003W, strain gim4, stronger effect = lower value 0.991 | locus YEL037C, strain rad23, stronger effect = lower value 0.997 | locus YEL061C, strain CIN8 (second series), stronger effect = lower value 1 | locus YEL061C, strain CIN8, stronger effect = lower value 1 | locus YER015W, strain faa2, stronger effect = lower value 1 | locus YER016W, strain bim1, stronger effect = lower value 0.994 | locus YER110C, stronger effect = lower value 1 | locus YER111C, strain swi4, stronger effect = lower value 1.01 | locus YER155C, strain BEM2 (second series), stronger effect = lower value 1.01 | locus YER155C, strain BEM2, stronger effect = lower value 0.99 | locus YER167W, strain BCK2, stronger effect = lower value 0.988 | locus YFR010W, strain ubp6, stronger effect = lower value 0.988 | locus YGL078C, strain dbp3, stronger effect = lower value 0.987 | locus YGL086W, strain mad1, stronger effect = lower value 0.995 | locus YGL167C, strain pmr1, stronger effect = lower value 1.01 | locus YGL173C, strain kem1, stronger effect = lower value 0.996 | locus YGL227W, strain vid30, stronger effect = lower value 1.01 | locus YGL240W, strain doc1, stronger effect = lower value 1.01 | locus YGL248W, strain PDE1, stronger effect = lower value 0.999 | locus YGL253W, strain hxk2, stronger effect = lower value 1 | locus YGR135W, strain pre9, stronger effect = lower value 0.983 | locus YGR229C, strain SMI1, stronger effect = lower value 0.988 | locus YGR252W, strain gcn5, stronger effect = lower value 1.06 | locus YHR013C, strain ard1, stronger effect = lower value 1.01 | locus YHR027C, strain rpn1, stronger effect = lower value 0.99 | locus YHR030C, strain SLT2, stronger effect = lower value 0.973 and 1.01 | locus YHR079C, strain IRE1 (second series), stronger effect = lower value 1 | locus YHR079C, strain IRE1, stronger effect = lower value 1.06 | locus YHR094C, strain hxt1, stronger effect = lower value 0.979 | locus YHR129C, strain ARP1, stronger effect = lower value 1.01 | locus YHR142W, strain chs7, stronger effect = lower value 1.01 | locus YHR200W, strain rpn10, stronger effect = lower value 1.01 | locus YIL066C, strain RNR3, stronger effect = lower value 1 | locus YIL073C, strain SPO22, stronger effect = lower value 0.927 | locus YIL125W, strain kgd1, stronger effect = lower value 0.998 | locus YIR030C, strain dcg1, stronger effect = lower value 0.999 | locus YJL092W, strain hpr5, stronger effect = lower value 0.993 | locus YJL095W, strain BCK1 (second series), stronger effect = lower value 0.998 | locus YJL095W, strain BCK1, stronger effect = lower value 1.03 and 1.01 | locus YJL115W, strain asf1, stronger effect = lower value 0.974 | locus YJL129C, strain trk1, stronger effect = lower value 0.993 | locus YJL134W, strain LCB3, stronger effect = lower value 0.998 | locus YJL154C, strain vps35, stronger effect = lower value 0.99 | locus YJL164C, strain tpk1, stronger effect = lower value 1 | locus YJL166W, strain qcr8, stronger effect = lower value 1.01 | locus YJL168C, strain set2, stronger effect = lower value 0.998 | locus YJL187C, strain SWE1 (second series), stronger effect = lower value 0.995 | locus YJL187C, strain SWE1, stronger effect = lower value 1.01 | locus YJR043C, strain POL32, stronger effect = lower value 1.04 | locus YJR066W, strain TOR1, stronger effect = lower value 0.986 | locus YKL009W, strain mrt4, stronger effect = lower value 1 | locus YKL068W, stronger effect = lower value 0.982 | locus YKL085W, strain MDH1 (second series), stronger effect = lower value 0.997 | locus YKL085W, strain MDH1, stronger effect = lower value 0.997 | locus YKL160W, strain elf1, stronger effect = lower value 1.01 | locus YKL190W, strain CNB1, stronger effect = lower value 0.992 | locus YKR001C, strain vps1, stronger effect = lower value 1.03 | locus YKR026C, strain gcn3, stronger effect = lower value 0.999 | locus YKR091W, strain srl3, stronger effect = lower value 0.999 | locus YLL001W, strain dnm1, stronger effect = lower value 0.995 | locus YLL026W, stronger effect = lower value 0.993 | locus YLL041C, strain sdh2, stronger effect = lower value 0.978 | locus YLR027C, strain aat2, stronger effect = lower value 0.986 | locus YLR039C, strain RIC1, stronger effect = lower value 0.99 | locus YLR058C, strain SHM2, stronger effect = lower value 1.02 | locus YLR102C, strain apc9, stronger effect = lower value 0.993 | locus YLR113W, strain HOG1, stronger effect = lower value 0.992 | locus YLR221C, strain rsa3, stronger effect = lower value 1 | locus YLR258W, strain gsy2, stronger effect = lower value 0.991 | locus YLR262C, strain YPT6 (second series), stronger effect = lower value 1 | locus YLR262C, strain YPT6, stronger effect = lower value 0.969 | locus YLR268W, strain sec22, stronger effect = lower value 1.04 | locus YLR320W, strain mms22, stronger effect = lower value 1.02 | locus YLR330W, strain CHS5, stronger effect = lower value 1 | locus YLR342W, strain FKS1 (second series), stronger effect = lower value 1.06 | locus YLR342W, strain FKS1, stronger effect = lower value 1 | locus YLR357W, strain rsc2, stronger effect = lower value 1.02 | locus YLR370C, strain arc18, stronger effect = lower value 1.01 | locus YLR371W, strain rom2, stronger effect = lower value 0.98 | locus YLR384C, strain iki3, stronger effect = lower value 1 | locus YLR418C, strain cdc73, stronger effect = lower value 1.05 | locus YML016C, strain PPZ1, stronger effect = lower value 0.999 | locus YML032C, strain rad52, stronger effect = lower value 1.01 | locus YML120C, strain ndi1, stronger effect = lower value 1.01 | locus YML124C, strain tub3, stronger effect = lower value 0.992 | locus YMR058W, strain fet3, stronger effect = lower value 1 | locus YMR078C, strain ctf18, stronger effect = lower value 0.998 | locus YMR125W, strain sto1, stronger effect = lower value 0.998 | locus YMR129W, stronger effect = lower value 0.996 | locus YMR205C, strain PFK2, stronger effect = lower value 1.02 | locus YMR223W, strain ubp8, stronger effect = lower value 1.01 | locus YMR231W, strain pep5, stronger effect = lower value 0.996 | locus YMR307W, strain GAS1, stronger effect = lower value 1.18 | locus YNL067W, strain RPL9B, stronger effect = lower value 0.984 | locus YNL071W, strain lat1, stronger effect = lower value 0.981 | locus YNL153C, strain GIM3, stronger effect = lower value 0.991 | locus YNL183C, strain NPR1, stronger effect = lower value 0.988 | locus YNL209W, strain ssb2, stronger effect = lower value 0.999 | locus YNL233W, strain BNI4, stronger effect = lower value 1.03 | locus YNL248C, strain rpa49, stronger effect = lower value 0.991 | locus YNL250W, strain rad50, stronger effect = lower value 0.962 | locus YNL271C, strain bni1, stronger effect = lower value 0.99 | locus YNL298W, strain CLA4, stronger effect = lower value 1 | locus YNL307C, strain MCK1, stronger effect = lower value 0.993 | locus YNL322C, strain KRE1 (second series), stronger effect = lower value 1 | locus YNL322C, strain KRE1, stronger effect = lower value 0.999 | locus YNR049C, strain mso1, stronger effect = lower value 1 | locus YNR052C, strain pop2, stronger effect = lower value 0.991 | locus YOL012C, strain htz1 1.59 | locus YOL147C, strain pex11, stronger effect = lower value 0.992 | locus YOR001W, strain rrp6, stronger effect = lower value 0.99 | locus YOR061W, strain CKA2, stronger effect = lower value 1 | locus YOR069W, strain VPS5, stronger effect = lower value 0.996 | locus YOR070C, strain gyp1, stronger effect = lower value 0.99 | locus YOR080W, strain dia2, stronger effect = lower value 1 | locus YOR083W, strain WHI5, stronger effect = lower value 1.01 | locus YOR106W, strain vam3, stronger effect = lower value 1.02 | locus YOR136W, strain idh2, stronger effect = lower value 1 | locus YOR144C, strain elg1, stronger effect = lower value 0.999 | locus YOR184W, strain ser1, stronger effect = lower value 1.07 | locus YOR231W, strain MKK1, stronger effect = lower value 1.03 | locus YOR265W, strain rbl2, stronger effect = lower value 0.993 | locus YOR270C, strain vph1, stronger effect = lower value 1 | locus YOR290C, strain snf2, stronger effect = lower value 0.998 | locus YOR316C, strain cot1, stronger effect = lower value 0.982 | locus YPL051W, strain arl3, stronger effect = lower value 1.01 | locus YPL078C, strain atp4, stronger effect = lower value 1.01 | locus YPL106C, strain sse1, stronger effect = lower value 0.992 | locus YPL240C, strain hsp82, stronger effect = lower value 0.976 | locus YPL241C, strain CIN2, stronger effect = lower value 0.991 | locus YPL256C, strain CLN2, stronger effect = lower value 1.03 | locus YPR119W, strain clb2, stronger effect = lower value 0.988 | locus YPR141C, strain kar3, stronger effect = lower value 0.974 | locus YPR163C, strain tif3, stronger effect = lower value 0.974 | locus YPR167C, strain met16, stronger effect = lower value 1.01 | strain wtn01, stronger effect = lower value 1.03
